# Data reported in the supplement of paper PMC6555819.
# Key:
# Assay in all cases: PBM binding z-score (relative to random genomic background probes); higher = stronger binding; sequences stand for … in GC…GCGATTGACAGCGTAGAATGAAGG
# [1] = system: FXR:RXRa (NR concentration 270 nM, RXRa partner concentration 90 nM)
# In short: (§1)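 Binding buffer was PBS pH 7.4 with 2% milk, 0.02% Triton X-100, 1 mM DTT, 0.2 mg/mL BSA and 0.4 mg/ml salmon testes DNA. In it, ligand-free nuclear receptor dimers were incubated 1 h on custom Agilent 4×180K protein-binding microarrays carrying double-stranded probes. Antibodies against each partner (one per run) detected binding, and z-scores were calculated against random background probes after regression normalization of scanned fluorescence.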
# [2] = system: LXRa:RXRa (NR concentration 270 nM, RXRa partner concentration 90 nM)
# In short: as §1
# [3] = system: LXRa homodimer (NR concentration 270 nM)
# In short: as §1
# [4] = system: LXRb:RXRa (NR concentration 270 nM, RXRa partner concentration 90 nM)
# In short: as §1
# [5] = system: LXRb homodimer (NR concentration 270 nM)
# In short: as §1
# [6] = system: PPARa:RXRa (NR concentration 270 nM, RXRa partner concentration 90 nM)
# In short: as §1
# [7] = system: PPARg:RXRa (NR concentration 180 nM, RXRa partner concentration 90 nM)
# In short: as §1
# [8] = system: PPARg:RXRa 270nM:90nM, anti-RXR (NR concentration 270 nM, RXRa partner concentration 90 nM)
# In short: as §1
# [9] = system: PPARg:RXRa 30nM:10nM, anti-RXR (NR concentration 30 nM, RXRa partner concentration 10 nM)
# In short: as §1
# [10] = system: PPARg:RXRa 90nM:30nM, anti-RXR (NR concentration 90 nM, RXRa partner concentration 30 nM)
# In short: as §1
# [11] = system: PPARg:RXRa DBDmut IVT, anti-RXR (DBD mutation: RXRa K156A/R161A, NR concentration 270 nM, RXRa partner concentration 90 nM)
# In short: as §1
# [12] = system: PPARg:RXRa IVT, anti-PPARg (NR concentration 270 nM, RXRa partner concentration 90 nM)
# In short: as §1
# [13] = system: PPARg DBDmut:RXRa IVT, anti-PPARg (DBD mutation: PPARg1 K132A/R137A, NR concentration 270 nM, RXRa partner concentration 90 nM)
# In short: as §1
# [14] = system: PPARg DBDmut IVT, anti-PPARg (DBD mutation: PPARg1 K132A/R137A, NR concentration 270 nM)
# In short: as §1
# [15] = system: PPARg homodimer (NR concentration 180 nM)
# In short: as §1
# [16] = system: PXR:RXRa (NR concentration 270 nM, RXRa partner concentration 90 nM)
# In short: as §1
# [17] = system: PXR homodimer (NR concentration 270 nM)
# In short: as §1
# [18] = system: RARa:RXR (NR concentration 270 nM, RXRa partner concentration 90 nM)
# In short: as §1
# [19] = system: RARa homodimer (NR concentration 270 nM)
# In short: as §1
# [20] = system: RARb:RXRa (NR concentration 270 nM, RXRa partner concentration 90 nM)
# In short: as §1
Sequence,PBM binding z-score [1],PBM binding z-score [2],PBM binding z-score [3],PBM binding z-score [4],PBM binding z-score [5],PBM binding z-score [6],PBM binding z-score [7],PBM binding z-score [8],PBM binding z-score [9],PBM binding z-score [10],PBM binding z-score [11],PBM binding z-score [12],PBM binding z-score [13],PBM binding z-score [14],PBM binding z-score [15],PBM binding z-score [16],PBM binding z-score [17],PBM binding z-score [18],PBM binding z-score [19],PBM binding z-score [20]
TAGCCTAGGTCAGGTCGGGCCAGTATACGCTATA,2.66,1.06,-0.52,0.724,-0.502,1.71,0.639,0.781,-0.544,0.204,0.315,1.69,-0.681,-1.44,0.477,1.51,-0.668,1.25,-1.19,3.24
AGAATGAGGTTAAGATCCGGGAAACAGAATACAT,2.5,1.75,-0.0766,1.58,-0.277,3.26,2.03,1.97,0.812,1.72,2.97,2.71,1.45,0.576,0.097,0.953,0.0989,2,0.396,1.88
CGAACTAGGTCATCCAGGACAGTAAATACATTGA,4.22,2.79,0.899,2.36,0.21,4.68,7.87,6.33,3.68,5.68,7.97,8.2,3,3.62,2.26,2.15,1.3,2.69,0.413,3.89
TGAATGAGGTTATAAGATCAGGGATCGTTGCAAA,1.25,1.28,-0.202,0.676,-0.353,2.81,1.56,2.12,0.946,1.28,0.979,1.86,1.31,0.477,0.305,0.783,0.0722,1.24,0.256,0.862
GCTTACGGGTCAAAGATTATAGCATGAATAGAAT,5.74,3.66,-0.0414,3.8,0.557,5.34,6.3,6.09,3.92,5.77,3.85,3.76,1.41,1.16,1.35,3.23,-0.0668,4.47,0.373,3.39
CCTTACGGGTCACTCCAGGTTACAGCATCGGAGT,4.9,7.35,2.06,4.72,0.0209,4.42,3.74,3.8,1.1,2.64,2.73,4.01,0.164,-0.572,1.91,4.66,0.311,3.94,0.566,3.86
AATACAGGGTCATCGTAGGCCAGAGGACGCACAG,7.28,6.5,2.24,4.6,1.25,5.96,6.68,6.34,3.12,4.94,2.45,4.1,1.52,0.83,2,4.85,0.696,4.98,0.699,4.41
CCTACTGGACCATTCAGAGGTCATTGATCATATG,3.05,4.64,6.93,3.96,1.41,3.7,0.988,2.16,0.466,1.38,2.24,1.98,0.483,0.13,3.36,4.92,3.43,4.69,1.66,2.8
